# Results: PubChem BioAssay
# Calls of active or inactive are those of the source. Unless noted, how the calls were made is not given here.
# How the values were obtained:
# [1] = tested on: Neuropilin-2 / VEGF-C interaction (human); assay: inhibitors of NRP2–VEGF-C binding, biochemical, microplate binding format, z-score (AID 743281); details: microplate NRP2/VEGF-C binding assay; stronger effect = lower value
# [2] = modulation of C. elegans fzo-1 (AID 1259413);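 further: fzo-1 mutant C. elegans worms in liquid wells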; details: C. elegans fzo-1 modulator screen, mean read-out; stronger effect = higher value
# [3] = differential killing of epithelial or mesenchymal cells, primary screen, imaging, PC-3E GFP, TEM4-18 mCherry, co-culture (AID 1345086;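 active means compounds killing one labelled cell type while sparing the other, by normalised counts and ratio limits, not self-fluorescent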;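 on all read-outs here: cells exposed to compound for 72 h before imaging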;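 on red/green cell ratio (normalised): normalised mesenchymal count divided by normalised epithelial count so high means epithelial killing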); details: imaging cell counts, at 1 µM; for red/green cell ratio (normalised): actives lie on both sides, counts scaled to control wells, 1 = unselective
# [4] = liver-stage malaria parasite growth inhibition, primary screen, cell-based, HepG2, luciferase luminescence, HepG2 viability (AID 624349; in the data active means parasite load remaining mostly below about 12%, no sharp cut-off; inactive means mostly above about 10%;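 further: 100% = mean of DMSO negative control wells on the same plate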); details: P. berghei liver stage in HepG2, luciferase luminescence, concentration not given here; parasite load remaining: stronger effect = lower value; viability: measured here: HepG2 viability without parasites
# [5] = Cy5 fluorescence interference with SSB-bound oligo, artefact control for HCV NS3 helicase inhibitor project, biochemical, NIH Clinical Collection, E. coli SSB (AID 743268)
# [6] = tested on: Hepatitis C virus NS3 helicase; assay: HCV NS3 helicase inhibitors, primary screen, biochemical, fluorescence polarization, NIH Clinical Collection (AID 743270); details: NS3 helicase binding to Cy5-dT15 DNA, stronger effect = higher value, concentration not given here
# [7] = target: Single-stranded DNA-binding protein (Escherichia coli (strain K12)) (UniProt P0AGE0); assay: E. coli SSB displacement from DNA, counter-screen for HCV NS3 helicase inhibitor project, biochemical, fluorescence polarization, NIH Clinical Collection (AID 743271; in the data active means inhibition above about 28%); details: stronger effect = higher value, concentration not given here
# [8] = fluorescence interference in NS3h assay format, artefact control for HCV NS3 helicase inhibitor project, biochemical, NIH Clinical Collection (AID 743272); details: fluorescence interference counterscreen, stronger effect = lower value;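 further: HCV NS3 helicase with a Cy5 labelled single stranded DNA probe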
# [9] = measured here: epithelial PC-3E GFP cell survival
# [10] = measured here: mesenchymal TEM4-18 mCherry cell survival
smiles,measurement,setting,value
C=C1/C(=C\C=C2/CCCC3(C)[C@@H]([C@H](C)CCCC(C)(C)O)CC[C@@H]23)C[C@@H](O)C[C@@H]1O (some centres not stated),outcome,[1],inactive
same,mean signal,[2],260 (inactive)
CCOC(=O)O[C@]1(C(=O)OCCl)CC[C@H]2[C@@H]3CCC4=CC(=O)C=CC4(C)[C@H]3[C@@H](O)CC21C (some centres not stated),outcome,[1],inactive
same,mean signal,[2],256 (inactive)
C=C(C)[C@@H]1CC[C@]2(CO)CC[C@]3(C)[C@H](CCC4[C@@]5(C)CC[C@H](O)C(C)(C)C5CC[C@]43C)C12 (some centres not stated),red/green cell ratio (normalised),[3],0.84 (inactive)
same,normalised cell number,[3]; [9],1.09
same,normalised cell number,[3]; [10],0.91
CC(=O)O[C@]1(C(C)=O)CC[C@H]2[C@@H]3C=C(C)C4=CC(=O)CCC4(C)[C@H]3CCC21C (some centres not stated),outcome,[1],inactive
same,mean signal,[2],261 (inactive)
CCC(=O)O[C@]1(C(=O)SCF)[C@H](C)C[C@H]2[C@@H]3C[C@H](F)C4=CC(=O)C=CC4(C)[C@@]3(F)[C@@H](O)CC21C (some centres not stated),outcome,[1],inactive
same,mean signal,[2],245 (inactive)
CCC[C@H]1Cc2cc3c(-c4c(O)cc(O)c5c(O)c6c(cc45)C[C@H](CCC)OC6=O)c(O)cc(O)c3c(O)c2C(=O)O1,red/green cell ratio (normalised),[3],0.9 (inactive)
same,normalised cell number,[3]; [9],0.85
same,normalised cell number,[3]; [10],0.77
CCCc1oc(=O)cc(OC)c1CO,red/green cell ratio (normalised),[3],0.86 (inactive)
same,normalised cell number,[3]; [9],1.2
same,normalised cell number,[3]; [10],1.03
C/C=C1/[C@H]2C=C(C)C[C@]1(N)c1ccc(=O)[nH]c1C2,outcome,[1],inactive
same,mean signal,[2],229 (inactive)
CC12CCC(=O)C=C1CC[C@@H]1[C@@H]2[C@@H](O)CC2(C)[C@@H](C(=O)CO)CC[C@@H]12 (some centres not stated),outcome,[1],inactive
same,mean signal,[2],250 (inactive)
CC[C@H]1OC(=O)[C@H](C)C(=O)[C@H](C)[C@@H](O[C@@H]2O[C@H](C)C[C@H](N(C)C)[C@H]2O)[C@](C)(OC)C[C@@H](C)C(=O)[C@H](C)[C@@H]2N(CCCCn3cnc(-c4cccnc4)c3)C(=O)OC21C (some centres not stated),outcome,[1],inactive
same,mean signal,[2],205 (inactive)
COc1cc(O)c(C(C)=O)c(O)c1,red/green cell ratio (normalised),[3],0.99 (inactive)
same,normalised cell number,[3]; [9],0.97
same,normalised cell number,[3]; [10],0.97
O=C(O)C(c1ccccc1)c1ccccc1,red/green cell ratio (normalised),[3],1.12 (inactive)
same,normalised cell number,[3]; [9],1.01
same,normalised cell number,[3]; [10],1.13
C[C@@H]1C[C@H]2[C@@H]3CCC4=CC(=O)C=CC4(C)[C@@]3(F)[C@@H](O)CC2(C)[C@H]1C(=O)CO (some centres not stated),outcome,[1],inactive
same,mean signal,[2],245 (inactive)
CC(=O)OC12CO[C@@H]1C[C@H](O)[C@@]1(C)C(=O)[C@H](O)C3=C(C)[C@@H](OC(=O)[C@H](O)[C@@H](NC(=O)OC(C)(C)C)c4ccccc4)CC(O)([C@@H](OC(=O)c4ccccc4)[C@H]21)C3(C)C (some centres not stated),outcome,[1],inactive
same,mean signal,[2],256 (inactive)
CC(=O)C1=C(O)C=C2Oc3c(C(N)=O)c(O)cc(O)c3[C@@]2(C)C1=O,red/green cell ratio (normalised),[3],1.13 (inactive)
same,normalised cell number,[3]; [9],0.92
same,normalised cell number,[3]; [10],1.04
CC1=C(/C=C/C(C)=C/C=C/C(C)=C/C=C/C=C(C)/C=C/C=C(C)/C=C/C2=C(C)C(=O)C(O)CC2(C)C)C(C)(C)CC(O)C1=O (configuration not stated),red/green cell ratio (normalised),[3],1.11 (inactive)
same,normalised cell number,[3]; [9],0.97
same,normalised cell number,[3]; [10],1.08
CC(=O)O[C@H]1C[C@@H]2CC[C@@H]3[C@H](CCC4(C)[C@H]3C[C@H]([N+]3(C)CCCCC3)[C@@H]4OC(C)=O)C2(C)C[C@@H]1N1CCCCC1 (some centres not stated),outcome,[1],inactive
same,mean signal,[2],285 (inactive)
CO[C@H]1C=CO[C@@]2(C)Oc3c(C)c(O)c4c(O)c(c(/C=N/N5CCN(C6CCCC6)CC5)c(O)c4c3C2=O)NC(=O)/C(C)=C\C=C[C@H](C)[C@H](O)[C@@H](C)[C@@H](O)[C@@H](C)[C@H](OC(C)=O)[C@@H]1C,outcome,[1],inactive
same,mean signal,[2],288 (inactive)
C=CC1=C(C(=O)O)N2C(=O)[C@@H](NC(=O)/C(=N/OCC(=O)O)c3csc(N)n3)[C@H]2SC1,outcome,[1],inactive
same,mean signal,[2],257 (inactive)
C#C[C@]1(O)CC[C@H]2[C@@H]3[C@H](C)CC4=C(CCC(=O)C4)[C@H]3CCC21C (some centres not stated),outcome,[1],inactive
same,mean signal,[2],249 (inactive)
CO[C@H]1C=CO[C@@]2(C)Oc3c(C)c(O)c4c(O)c(c5c(nc6cc(C)ccn65)c4c3C2=O)NC(=O)/C(C)=C\C=C[C@H](C)[C@H](O)[C@@H](C)[C@@H](O)[C@@H](C)[C@H](OC(C)=O)[C@@H]1C,outcome,[1],inactive
same,mean signal,[2],289 (inactive)
CC12C=CC(=O)C=C1CC[C@@H]1[C@@H]2[C@@H](O)CC2(C)[C@H]1CC[C@]2(O)C(=O)COC(=O)CCC(=O)O (some centres not stated),outcome,[1],inactive
same,mean signal,[2],283 (inactive)
CC(C)(C)NC(=O)[C@H]1CC[C@H]2[C@@H]3CC[C@H]4NC(=O)C=CC4(C)[C@H]3CCC12C (some centres not stated),outcome,[1],inactive
same,mean signal,[2],247 (inactive)
C[C@H]1C(=O)CCC2[C@]3(C)CC[C@@]4(C)C5CC(C)(C)CC[C@]5(C)CC[C@]4(C)C3CC[C@@]21C (some centres not stated),red/green cell ratio (normalised),[3],1.06 (inactive)
same,normalised cell number,[3]; [9],1.06
same,normalised cell number,[3]; [10],1.13
OC[C@H]1O[C@@H](n2cnc3c(NC4CCCC4)nc(Cl)nc32)[C@@H](O)C1O (some centres not stated),parasite load remaining,[4],65.4% (inactive)
same,viability,[4],67.2%
same,fluorescence ratio,[5],0.94 (inactive)
same,inhibition,[6],-2.84% (inactive)
same,inhibition,[7],-1.97% (inactive)
same,fluorescence ratio,[8],0.97 (inactive)
same,z-score,[1],-0.619 (inactive)
same,mean signal,[2],256 (inactive)
N[C@@H](C(=O)N[C@@H]1C(=O)N2C(C(=O)O)=C(CSC3CNNN3)CS[C@H]12)c1ccc(O)cc1 (some centres not stated) (tested in a mixture with another compound),outcome,[1],inactive
same,mean signal,[2],239 (inactive)
C=C1/C(=C\C=C2/CCCC3(C)[C@@H]([C@H](C)/C=C/[C@@H](O)C4CC4)CC[C@@H]23)C[C@@H](O)C[C@@H]1O (some centres not stated),outcome,[1],inactive
same,mean signal,[2],277 (inactive)
OC[C@H]1O[C@@H](n2cnc3c(N[C@H]4CCC[C@@H]4O)ncnc32)[C@@H](O)C1O (some centres not stated),parasite load remaining,[4],54.4% (inactive)
same,viability,[4],67.3%
same,fluorescence ratio,[5],1.01 (inactive)
same,inhibition,[6],-1.09% (inactive)
same,inhibition,[7],-2.76% (inactive)
same,fluorescence ratio,[8],0.98 (inactive)
same,z-score,[1],-0.495 (inactive)
same,mean signal,[2],261 (inactive)
O=C(O)c1cc(O)c2c(c1)[C@@H]([C@@H]1c3cc(C(=O)O)cc(O)c3C(=O)c3c(O[C@H]4O[C@H](CO)[C@@H](O)[C@H](O)[C@H]4O)cccc31)c1cccc(O[C@H]3O[C@H](CO)[C@@H](O)[C@H](O)[C@H]3O)c1C2=O,red/green cell ratio (normalised),[3],0.83 (inactive)
same,normalised cell number,[3]; [9],1.02
same,normalised cell number,[3]; [10],0.84
COC(=O)c1cn(C2CC2)c2c(OC)c(F)c(F)cc2c1=O,red/green cell ratio (normalised),[3],0.9 (inactive)
same,normalised cell number,[3]; [9],1.11
same,normalised cell number,[3]; [10],1
